# Several values for one entry are separate records, joined by “and”; a condition that tells them apart may be missing. Identical values can stand only once. Inconclusive results are not listed. Where a call stands in place of a potency, no number is given. More than one record can exist for a structure, and the calls need not agree. Activity calls are given as the source filed them. Calls follow the shape of the dose curve; as a rule, active = well fitted cell-killing curve with a large enough effect in the repeat runs; inconclusive = weak or mixed curves; inactive = flat fitted curve, though single readings scatter.
# Assay: qHTS RealTime-Glo MT Cell Viability Assay in HepG2 cells - 16 hour (AID 1224885); also: nearly all actives have a fitted effect of over 50% in size
# Conditions: RealTime-Glo luminescence; series mostly up to 76.8 µM
# From the text: U.S. Tox21 Program National Center for Advancing Translational Sciences [NCATS] NIH Chemical Genomics Center [NCGC] U.S. Environmental Protection Agency [EPA] National Institutes of Environmental Health Sciences [NIEHS] National Toxicology Program [NTP] U.S. Food and Drug Administration [FDA] Tox21 Assay Overview: Measure of cell viability is critical in the cell-base assay. Analysis of cell viability is necessary for the characterization of cell responses to cytotoxic drugs and environmental stress. A RealTime-Glo MT Cell Viability Assay to monitor cell viability in real time of continues cell culture during 40 hours of compound treatment was used to screen Tox21 10K library compounds in HepG2 cells. The RealTime-Glo MT Cell Viability Assay is a nonlytic, homogeneous, bioluminescent method to measure cell viability in real time using a simple, plate-based method. The assay involves adding NanoLuc luciferase and a cell-permeant prosubstrate to cells in culture. Viable cells reduce the proprietary prosubstrate to generate a substrate for NanoLuc luciferase. This substrate diffuses from cells into the surrounding culture medium, where it is rapidly used by the NanoLuc Enzyme to produce a luminescent signal. The signal correlates with the number of viable cells, making the assay well suited for cytotoxicity studies.
# Tox21 Assay Protocol Summary: The mixture of HepG2 cell suspension and reagents were dispensed at 600cells/6 ul/well in 1536-well tissue culture treated black solid bottom plates using a Multidrop dispenser. After the assay plates were incubated at a 37 C/5% CO2 incubator for 5 hours, 23 nL of compounds dissolved in DMSO, positive and negative controls was transferred to the assay plate by a pintool work station. The plates were incubated at 37 C for 40 hours. The luminescence intensity were measured at 0h, 8h, 16h, 24h, 32h and 40h time points using ViewLux plate reader during compound treatment.
# Potency is read from the fitted curve at half-maximal effect.
row,Structure (SMILES),Potency
1,OCCOc1ccccc1,inactive
2,Oc1ccccc1-c1ccccc1,inactive
3,CCCC[n+]1cccc(C)c1,inactive
4,CC[N+]1(C)CCCC1,inactive
5,CCCCCCn1cc[n+](C)c1,inactive
6,CCCCCCCCCCCCCC[P+](CCCCCC)(CCCCCC)CCCCCC,13.9 µM (active) and 19.7 µM (active) and inactive
7,CN(C)[C@@H]1C(=O)C(C(N)=O)=C(O)[C@@]2(O)C(=O)C3=C(O)c4c(O)cccc4[C@@](C)(O)[C@H]3[C@H](O)[C@@H]12,inactive
8,COc1ccc(N)cc1,inactive
9,C[N+](C)(C)Cc1ccccc1,inactive
10,CCC[N+]1(C)CCCC1,inactive
11,Nc1ccc(-c2ccc(N)c(Cl)c2)cc1Cl,inactive and 49 µM (active)
12,O=C(O)CC(O)(CC(=O)O)C(=O)O,inactive
13,O=c1[nH]c(=O)n(Cl)c(=O)n1Cl,inactive
14,C[C@]12CCC(=O)C=C1CC[C@@H]1[C@@H]2CC[C@]2(C)C(=O)CC[C@@H]12,inactive
15,CCn1cc[n+](C)c1C,inactive
16,CC(Cl)(Cl)C(=O)O,inactive
17,O=[N+]([O-])c1ccccc1O,inactive
18,CCCC[N+]1(C)CCCC1,inactive
19,CC(=O)O,inactive
20,Cc1cc(Cl)ccc1N,inactive

row,Structure (SMILES),Potency
1,Oc1cccc2cccnc12,inactive and 3.89 µM (active)
2,COP(=O)(OC)OC=C(Cl)Cl,inactive
3,O=P1(N(CCCl)CCCl)NCCCO1 (stereo not given),inactive
4,CCCCn1cc[n+](C)c1C,inactive
5,CC(=O)[O][Hg][c]1ccccc1,1.72 µM (active) and 1.74 µM (active) and 1.07 µM (active)
6,CC[N+](CC)(CC)CC,inactive
7,CCNc1nc(Cl)nc(NCC)n1,inactive
8,C1CCC(NC2CCCCC2)CC1,inactive
9,O=C(O)COc1ccc(Cl)cc1Cl,inactive
10,CCCCCCCCCCCC(=O)O,inactive
11,CCCCCCCCCCCCOS(=O)(=O)O,inactive
12,CCCC[N+]1(C)CCCCC1,inactive
13,CCCCCC[n+]1ccccc1,inactive
14,O=C(O)CCl,inactive
15,COCC(=O)N(c1c(C)cccc1C)C(C)C(=O)OC (stereo not given),inactive
16,CCCCCCCCn1cc[n+](C)c1,inactive
17,Nc1ccccc1,inactive
18,O=S(=O)(O)O,inactive
19,Cc1cc(Cl)ccc1OCC(=O)O,inactive
20,O=C(O)c1ccccc1O,inactive
